Screens deposited in PubChem by National Center for Advancing Translational Sciences (NCATS).
HP1b binding inh: HTS for Inhibitors of HP1-beta Chromodomain Interactions with Methylated Histone Tails; Chromobox protein homolog 1 (Homo sapiens), P83916; AlphaScreen HP1-beta / biotin-H3K9me3 peptide binding; Potency, µM (series often up to 114 µM), without a hit: at the highest dose activity change, negative = inhibition, actives largely listed as inhibitors; 390,000 compounds, 0.56% hits; AID 540317, 2011; also: nearly all actives have a fitted effect of over 70% in size
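Compound inhibition of the preformed complex between 50 nM HP1-beta and 50 nM biotinylated H3K9me3 peptide was read by AlphaScreen. Buffer was PBS pH 7.4 with 0.01% Tween-20. Incubations ran 30 min at room temperature, with 10 ug/mL donor/acceptor beads.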
BAZ2B block: qHTS Assay for Inhibitors of BAZ2B; Potency, µM (highest dose often 114 µM), for inactives: at the highest dose activity change, negative = inhibition, most hits filed as inhibitors; AID 504333, 2011; 360,000 compounds, 4.4% hits; AlphaScreen BAZ2B-H3K14Ac peptide displacement; Bromodomain adjacent to zinc finger domain protein 2B (Homo sapiens), Q9UIF8; also: % is scaled to controls: 0 for no effect and ±100 for the full control effect; nearly all actives have a fitted effect of over 60% in size
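BAZ2B (50 nM) with biotin-H3(5-23)K14Ac peptide (50 nM) in PBS pH 7.4, 0.01% Tween-20, preformed 30 min, then compound 30 min at room temperature; top concentration 110uM. AlphaScreen streptavidin donor/nickel chelate acceptor beads (10 ug/mL final), 20 min dark, signal read.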
TDP1 inh: qHTS Assay for Inhibitors of Tyrosyl-DNA Phosphodiesterase (TDP1) | recombinant TDP1, AlphaScreen DNA substrate cleavage | 350,000 compounds, 0.28% hits | Potency, µM (doses to about 130 µM), for inactives: at the highest dose activity change, negative = inhibition, hits mostly inhibitors | AID 485290, 2010 | Tyrosyl-DNA phosphodiesterase 1 (Homo sapiens), Q9NUW8; also: % is scaled to controls: 0 for no effect and ±100 for the full control effect; nearly all actives have a fitted effect of over 40% in size
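AlphaScreen read-out: signal falls as enzyme removes the 3' tyrosine-FITC from a 5'-biotinylated DNA oligo (15 nM, 5 min, RT). Enzyme was E. coli-made recombinant Tdp1 at 1 nM, exposed to compound for 15 min beforehand; beads 10 ug/ml, 10 min.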
JMJD2A Tudor: qHTS Assay for Inhibitors of JMJD2A-Tudor Domain | AlphaScreen JMJD2A-Tudor / H3K4me3 peptide binding | Potency, µM (top dose mostly 114 µM), for the others: at the top dose activity change, negative = inhibition, usual class: inhibitors | 390,000 compounds, 4.4% hits | AID 504339, 2011; also: % is scaled to controls: 0 for no effect and ±100 for the full control effect; nearly all actives have a fitted effect of over 50% in size
Target sequence (O75164 whole entry, looked up, the tested form may be a part): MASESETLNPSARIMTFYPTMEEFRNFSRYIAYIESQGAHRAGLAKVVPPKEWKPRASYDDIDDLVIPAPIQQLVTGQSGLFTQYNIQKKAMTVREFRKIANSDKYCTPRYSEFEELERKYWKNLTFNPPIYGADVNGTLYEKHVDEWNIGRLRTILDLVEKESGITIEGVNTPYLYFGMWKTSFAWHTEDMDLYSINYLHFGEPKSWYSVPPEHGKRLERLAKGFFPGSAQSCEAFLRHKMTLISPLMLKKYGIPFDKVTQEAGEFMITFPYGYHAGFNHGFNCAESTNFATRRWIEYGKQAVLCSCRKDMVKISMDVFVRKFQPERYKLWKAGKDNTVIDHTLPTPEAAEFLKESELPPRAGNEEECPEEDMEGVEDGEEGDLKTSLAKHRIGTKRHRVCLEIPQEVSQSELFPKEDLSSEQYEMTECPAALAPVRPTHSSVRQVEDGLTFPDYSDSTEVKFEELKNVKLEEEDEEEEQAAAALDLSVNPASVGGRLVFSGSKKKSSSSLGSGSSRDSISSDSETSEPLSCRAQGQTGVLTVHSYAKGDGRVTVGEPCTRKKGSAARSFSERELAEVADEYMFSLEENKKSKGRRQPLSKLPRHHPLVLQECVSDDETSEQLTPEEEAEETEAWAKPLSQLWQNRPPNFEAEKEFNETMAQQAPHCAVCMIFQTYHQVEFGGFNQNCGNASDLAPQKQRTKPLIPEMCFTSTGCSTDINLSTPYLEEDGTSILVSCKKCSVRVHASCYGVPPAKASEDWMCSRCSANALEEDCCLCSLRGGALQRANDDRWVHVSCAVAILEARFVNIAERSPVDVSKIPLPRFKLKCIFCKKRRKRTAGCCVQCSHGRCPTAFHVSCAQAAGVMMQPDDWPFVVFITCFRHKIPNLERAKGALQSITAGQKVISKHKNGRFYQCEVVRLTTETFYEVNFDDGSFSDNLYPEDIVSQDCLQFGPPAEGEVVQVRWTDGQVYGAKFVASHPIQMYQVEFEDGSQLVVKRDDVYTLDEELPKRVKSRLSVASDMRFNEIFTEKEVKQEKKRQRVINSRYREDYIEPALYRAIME
Sfp inh: qHTS Assay for Inhibitors of Bacillus subtilis Sfp phosphopantetheinyl transferase (PPTase). 4'-phosphopantetheinyl transferase ffp (Bacillus subtilis), Q9F4F7. Biochemical Sfp PPTase activity, qHTS. Potency, µM, inactives show largest response in the series, negative = inhibition, usual class: inhibitors. 310,000 compounds, 3.5% hits;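 also: the enzyme is Sfp with the accession as filed and its product quenches rhodamine fluorescence; 0% = enzyme reaction without inhibitor and -100% = no enzyme wells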
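Sfp 15 nM + cpd, 15 min RT; start w/ rhodamine-CoA 5 uM, BHQ-2-YbbR 12.5 uM (final); 50 mM Hepes pH 7.6, 10 mM MgCl2, 0.01% NP-40, 0.01% BSA; read 525/598 nm at 0 and 30 min.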
G9a inh: qHTS Assay for Inhibitors of Histone Lysine Methyltransferase G9a; G9a H3K9 monomethylation, AlphaScreen, 2 h; Histone-lysine N-methyltransferase EHMT2 (Homo sapiens), Q96KQ7; AID 504332, 2011; Potency, µM (titrated, usually from 102 µM), for inactives: at the highest dose activity, negative = inhibition, most hits filed as inhibitors; 350,000 compounds, 8.8% hits; also: % is scaled to controls: 0 for no effect and ±100 for the full control effect; nearly all actives have a fitted effect of over 75% in size
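Using a bead-based AlphaScreen, monomethylated H3K9 product from 2 h room-temperature reactions (G9a 20 nM, peptide 500 nM, SAM 20 uM) was detected with 0.5 ug/mL rabbit anti-H3K9me1 antibody.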
Numbers without * were called inactive; i = inactive; ? = inconclusive; . = not tested or not shown; [ ] = another dose, or the depositor's remark. In the library only some 12% were active in any assay of this set; here they are far more common. Calls follow the shape of the dose curve; as a rule, active = well fitted curve in the direction sought with a large enough effect; inconclusive = small, poorly fitted or top-dose-only effect, or another doubt; inactive = no such curve, though single readings can be large; an effect the other way counts as inactive or inconclusive. Potency is read from the fitted curve at half-maximal effect.

SMILES	HP1b binding inh	BAZ2B block	TDP1 inh	JMJD2A Tudor	Sfp inh	G9a inh
CSC1=NC(=O)/C(=C\c2cccc3ccccc23)S1	-17.2%	39.8µM*	2.9%	?	-13.2%	-23.1%
Cc1cc(N=Cc2c(O)ccc3cc(Br)ccc23)no1	?	10.0%	0.0%	1.78µM*	6.5%	1.41µM*
CCOC(=O)C1=C(CSc2nc(-c3ccncc3)ccc2C#N)OC(N)=C(C#N)C1c1cccnc1 (stereo not given)	36.1%	7.7%	8.3%	-14.2%	79.4µM*	35.5µM*
NC(=O)c1sc2nc(-c3cccnc3)ccc2c1N	35.1%	-28.3%	-3.1%	-16.9%	?	10µM*
Cc1ccccc1NNC(N)=S	9.6%	-17.1%	-8.8%	-15.5%	50.1µM*	11.2µM*
CCCCNC(=O)C(CC)Sc1nnc(-c2ccc(OC)c(OC)c2)c(-c2ccc(OC)c(OC)c2)n1 (stereo not given)	5.3%	-16.1%	-0.5%	-23.0%	.	1.7%[59 µM]
CCOc1ccc(N2CC(C(=O)Nc3nnc(Cc4ccc(OC)cc4)s3)CC2=O)cc1 (stereo not given)	8.4%	2.6%	4.3%	-12.7%	-8.1%	10µM*
COc1cccc(-c2nnc(-c3ccco3)o2)c1	-1.5%	5.1%	5.1%	50.1µM*	5.7%	-8.3%
CN(C)C(=O)CCSC(SCCC(=O)O)c1cccc(/C=C/c2ccc3ccc(Cl)cc3n2)c1 (stereo not given)	.	.	5.7%	.	?	7.2%[12.7 µM]
COc1ccc(-n2c(=O)c3ccccc3c3ccccc3c2=O)cc1	34.7%	-30.0%	3.0%	4.8%	13.3%	10µM*
CCN(C(=O)CSc1n[nH]c(-c2cc(Cl)ccc2OC)n1)C1CCS(=O)(=O)C1 (stereo not given)	30.5%	3.5%	-13.1%[0.505 µM]	-1.4%	.	?
O=C(CSc1nnnn1-c1ccccc1)c1ccco1	39.1%	-9.1%	4.8%	-24.5%	7.9%	50.1µM*
CC1CCc2nc3ccc(S(=O)(=O)N4CCC(C(=O)N5CCCCCC5)CC4)cc3c(C(=O)O)c2C1 (stereo not given)	-8.4%	-21.1%	2.3%	-16.1%	13.2%	44.7µM*
CC1(C2CC2)NC(=O)N(CC(=O)N2CCN(c3cccc(C(F)(F)F)c3)CC2)C1=O (stereo not given)	14.7%	.	0.9%	-5.5%	.	.
COc1cc(NC(=O)c2nn(-c3ccc(F)cc3)c(=O)n(C)c2=O)cc(OC)c1OC	23.7%[57 µM]	0.0%	3.0%	-21.4%	.	13.7%[59 µM]
NS(=O)(=O)c1ccc(NC(=O)CCCCC(=O)Nc2ccc(S(N)(=O)=O)cc2)cc1	63.3%	-3.2%	.	89.1µM*	1.4%	8.6%
CCCCCCC(=O)N(O)C1CC(=O)N(Cc2ccccc2)C1=O (stereo not given)	15.9%	1.6%	8.4%	?	50.1µM*	2.51µM*
CCCCCNC(=O)c1ccc2c(=O)[nH]c3c(C(=O)NCC4CCCO4)sc(=S)n3c2c1 (stereo not given)	?	-38.6%	5.6%	-33.1%[57.1 µM]	50.1µM*	?
C/C=C(/C)C(=O)Nc1cccc(C2=NOC3(C2)C[C@@H](C(N)=O)N(C(=O)CCCCC)C3)c1 (stereo not given in full)	31.6%	2.5%	-1.2%	-21.8%	7.0%	2.6%[59 µM]
Cc1n[nH]c(=O)c2c(NC(=O)CSc3nncn3C(C)C)oc(C)c12	23.9%	9.3%	1.5%	-12.0%	.	?
Cc1ccc(C)c(C(=O)COC(=O)CN2C(=O)C3C4C=CC(C4)C3C2=O)c1 (stereo not given)	34.4%	1.3%	0.8%	-10.6%	3.5%	?
CCC(=O)N/N=C/c1ccc(-c2ccc(Cl)cc2)o1	21.2%	-30.3%	2.6%	-22.8%	3.2%	-33.7%
COc1ccc(C2Nc3ccccc3C(=O)N2NS(=O)(=O)c2ccc(C)cc2)c(OC)c1 (stereo not given)	-4.0%	9.7%	2.6%	-13.1%	17.2%	-1.7%
COc1ccc(CN(CC2CCCO2)C(=O)c2cc3sccc3n2C)c(OC)c1 (stereo not given)	-21.9%	56.2µM*	-2.5%	?	4.9%	?
CC(=O)N1CCc2[nH]c3ccc(C)cc3c2C1	0.9%	56.2µM*	.	-30.0%	-18.1%	24.6%[2.33 µM]
CC(C)(CO)NC(=O)C(Cc1ccccc1)N1C(=O)c2ccccc2C1=O (stereo not given)	25.8%	9.6%	.	-9.4%	12.7%	-2.0%
